Measurements: paper PMC12431657, “Discovery and mechanistic insights of dibenzoylmethane as a broad spectrum inhibitor of coronavirus” (PLOS Pathogens, 2025)
Where a name gives a salt, the structure may show the parent alone. Read-outs that look alike come from different tables or passages of the source. Out of some 3,300 compounds screened, about 60 (2%) showed an effect of 50% or more. What follows is part of a selection rich in strong results, with near analogues and random picks from the rest. Bridge positions count the residues as written; N and C are the ends. Square brackets hold non-standard residues; d marks the D form. Peptide text beside a SMILES is read from it. * marks the point of attachment. Ileψ(thiazoline)Cys = CC[C@H](C)[C@H](N)C1=N[C@H](C(=O)*)CS1; NMePhe(4-NMe2) = CN[C@@H](Cc1ccc(N(C)C)cc1)C(=O)O; Pip(4-oxo) = O=C1CCN[C@H](C(=O)O)C1; Picolinoyl(3-OH) = O=C(c1ncccc1O)*; Phg = N[C@H](C(=O)O)c1ccccc1; dOrn = NCCC[C@@H](N)C(=O)O; dAbu = CC[C@@H](N)C(=O)O

Tested on: HCoV-OC43
Set-up: species or system RD; HTS, protection from HCoV-OC43 induced cell death, luminescent cell viability (CellCounting-Lite 2.0), inhibition rate
Conditions: 24 h post infection, 1 h compound pre-incubation, 10 µM, inhibitor

Row | SMILES | OC43 Inhibition rate (OC43 Inhibition rate, 24 h) [%] | OC43 Inhibition rate [%]
1 | C[C@H](CCC(=O)NCC(=O)O)[C@H]1CC[C@H]2[C@@H]3CC[C@@H]4C[C@H](O)CC[C@]4(C)[C@H]3C[C@H](O)[C@]12C [Glycodeoxycholic acid (monohydrate)] | -0.8 | –
2 | CCCCCCCC/C=C\CCCCCCCCCCCCCC(=O)O [Nervonic acid] | – | -2.1
3 | CC(=O)N[C@H](C(=O)O)C(C)C [Acetylvaline] | – | -0.2
4 | COc1ccc2c(c1OC)CN(C)c1c-2ccc2cc3c(cc12)OCO3 [Dihydrochelerythrine] | – | 1.4
5 | O=c1cc(-c2ccccc2)oc2c1ccc1ccccc12 [Alpha-Naphthoflavone] | – | 65.1
6 | O=c1cc(-c2ccccc2)oc2c(O)c(O)ccc12 [7,8-Dihydroxyflavone] | – | 0.2
7 | O=c1cc(-c2ccccc2)oc2ccccc12 [Flavone] | – | 0.3
8 | CC(C)=CCC[C@](C)(O[C@@H]1O[C@H](CO)[C@@H](O)[C@H](O)[C@H]1O)[C@H]1CC[C@]2(C)[C@@H]1[C@H](O)C[C@@H]1[C@@]3(C)CC[C@H](O)C(C)(C)[C@@H]3[C@@H](O[C@@H]3O[C@H](CO)[C@@H](O)[C@H](O)[C@H]3O[C@@H]3OC[C@@H](O)[C@H](O)[C@H]3O)C[C@]12C [Notoginsenoside R1] | – | 0.5
9 | N[C@@H](Cc1c[nH]cn1)C(=O)O [L-Histidine (hydrochloride hydrate)] | 2.4 | –
10 | CC[C@H]1NC(=O)[C@@H](NC(=O)c2ncccc2O)[C@@H](C)OC(=O)[C@H](c2ccccc2)NC(=O)[C@@H]2CC(=O)CCN2C(=O)[C@H](Cc2ccc(N(C)C)cc2)N(C)C(=O)[C@@H]2CCCN2C1=O [Pristinamycin IA] ({Picolinoyl(3-OH)}-T[dAbu]P[NMePhe(4-NMe2)][Pip(4-oxo)][Phg]; ester 1-C) | – | 1.7
11 | NCCCCNCCCN [Spermidine] | -0.8 | –
12 | COc1cc(O)cc2oc(-c3ccc(O)c(O)c3)c(O)c(=O)c12 [Azaleatin] | – | 7.4
13 | COc1ccc2cc3n(c(=O)c2c1OC)CCc1cc2c(cc1-3)OCO2 [Oxyberberine] | – | 58.7
14 | O=c1c2c3c(ccc2cc2n1CCc1cc4c(cc1-2)OCO4)OCO3 [8-Oxocoptisine] | – | -0.2
15 | COc1cc2c(cc1OC)-c1cc3ccc4c(c3c(=O)n1CC2)OCO4 [8-Oxoepiberberine] | – | 10.1
16 | OC[C@H]1O[C@@H](Oc2cc(/C=C/c3cc(O)cc(O)c3)ccc2O)[C@H](O)[C@@H](O)[C@@H]1O [Piceatannol 3'-O-glucoside] | – | 2
17 | CC(C)=CCC12Oc3cc(O)ccc3C1(O)Oc1cc(O)c([C@H]3C=C(C)C[C@@H](c4ccc(O)cc4O)[C@@H]3C(=O)c3ccc(O)cc3O)c(O)c1C2=O (stereo partly shown) [Sanggenon D] | – | 42.1
18 | CC(C)(O)[C@@H]1CC[C@](C)([C@H]2[C@@H](O)C[C@@]3(C)[C@@H]4C[C@H](O)[C@H]5C(C)(C)[C@@H](O)CC[C@@]56C[C@@]46CC[C@]23C)O1 [Cycloastragenol] | – | 0.7
19 | CC(C)(O)[C@H]1CC[C@@](C)([C@H]2[C@@H](O)C[C@@]3(C)[C@@H]4C[C@H](O)[C@H]5C(C)(C)[C@@H](O)CC[C@@]56C[C@@]46CC[C@]23C)O1 [Cyclogalegenin] | – | 8.4
20 | CN[C@@H](C)[C@H]1[C@H](O)C[C@@]2(C)[C@@H]3CC[C@H]4C(C)(C)[C@@H](NC)CC[C@@]45C[C@@]35CC[C@]12C [Cyclovirobuxine D] | – | 109.3
21 | NCC(O)c1ccccc1 (stereo not shown) [2-Amino-1-phenylethanol] | – | 0
22 | O=C(O)c1ccc(O)cc1 [4-Hydroxybenzoic acid] | – | 0.1

Row | SMILES | OC43 Inhibition rate (OC43 Inhibition rate, 24 h) [%] | OC43 Inhibition rate [%]
23 | C[C@@H](O)CO [(R)-(-)-1,2-Propanediol] | – | -0.2
24 | COc1cc(CNC(=O)CCCC/C=C/C(C)C)ccc1O[C@@H]1O[C@H](CO)[C@@H](O)[C@H](O)[C@H]1O [Capsaicin β-D-glucopyranoside] | – | 0.3
25 | CC1=CC(=O)[C@@H]2C[C@H]1C2(C)C [Verbenone] | – | -0.2
26 | C=C1[C@@H](O)[C@]2(O)OC[C@]34[C@H]2[C@@]2(C)[C@H](O)C(=O)C=C(C)[C@@H]2C[C@H]3OC(=O)[C@H](O)[C@@]14O [Eurycomanone] | – | 54.5
27 | O=C(O)c1ccncc1 [Isonicotinic acid] | – | -0.2
28 | O=C(O)C(CO)c1ccccc1 (stereo not shown) [Tropic acid] | – | 0.5
29 | CCC(C)(C)C(=O)O[C@H]1C[C@@H](C)C=C2C=C[C@H](C)[C@H](CC[C@@H](O)C[C@@H](O)CC(=O)O)[C@H]21 [Simvastatin acid (ammonium)] | – | 5
30 | CC(C)[C@@H]1NC(=O)CNC(=O)[C@H](C)NC(=O)[C@H](Cc2c[nH]c3ccccc23)NC(=O)[C@H](C)NC1=O [Segetalin B] (cyclo(AGVAW)) | – | -0.5
31 | CCCCCCCCCC(=O)N[C@@H](Cc1c[nH]c2ccccc12)C(=O)N[C@H](CC(N)=O)C(=O)N[C@@H](CC(=O)O)C(=O)N[C@@H]1C(=O)NCC(=O)N[C@@H](CCCN)C(=O)N[C@@H](CC(=O)O)C(=O)N[C@H](C)C(=O)N[C@@H](CC(=O)O)C(=O)NCC(=O)N[C@H](CO)C(=O)N[C@@H]([C@H](C)CC(=O)O)C(=O)N[C@@H](CC(=O)c2ccccc2N)C(=O)O[C@@H]1C [Daptomycin] | – | 62.7
32 | CC[C@H](C)[C@H](N)C1=N[C@H](C(=O)N[C@@H](CC(C)C)C(=O)N[C@H](CCC(=O)O)C(=O)N[C@H](C(=O)N[C@H]2CCCCNC(=O)[C@H](CC(N)=O)NC(=O)[C@@H](CC(=O)O)NC(=O)[C@H](Cc3cnc[nH]3)NC(=O)[C@@H](Cc3ccccc3)NC(=O)[C@H]([C@@H](C)CC)NC(=O)[C@@H](CCCN)NC2=O)[C@@H](C)CC)CS1 [Bacitracin] ({Ileψ(thiazoline)Cys}-L[dE]IK[dOrn]I[dF]H[dD]N; lactam 4-C) | – | -0.3
33 | CN1C[C@@H]2C[C@H](C1)c1cccc(=O)n1C2 [N-Methylcytisine] | – | -2.8
34 | C=C1CCOC1=O [Tulipalin A] | – | 28.2
35 | Oc1ccc2ccc3cccc4ccc1c2c34 [1-Hydroxypyrene] | – | 16.8
36 | CC1(C)[C@@H](O)CC[C@]2(C)[C@H]3CC=C4[C@@H]5C[C@@]6(C)C[C@H](OC6=O)[C@]5(C)CC[C@@]4(C)[C@]3(C)CC[C@@H]12 [Wilforlide A] | – | 0.1
37 | O=C(N[C@@H](Cc1ccccc1)C(=O)N[C@H](CO)Cc1ccccc1)c1ccccc1 [Aurantiamide] | – | 1
38 | COc1c(CC=C(C)C)c(O)cc2oc(=O)c(-c3ccc(O)cc3O)cc12 [Glycycoumarin] | – | 0.9
39 | CC(C)=CCc1cc2c(cc1O)oc(=O)c1c3ccc(O)cc3oc21 [Psoralidin] | – | 0
40 | COc1c(CC=C(C)C)c(O)cc2oc(=O)c3c4ccc(O)cc4oc3c12 [Neoglycyrol] | – | 113.3
41 | Cc1c(C)c2c(c(C)c1O)CC[C@@](C)(CCCC(C)CCCC(C)CCCC(C)C)O2 (stereo in doubt) [rel-α-Vitamin E] | – | 5.5
42 | CC1(C)CC[C@]2(C(=O)O[C@@H]3O[C@H](CO)[C@@H](O)[C@H](O)[C@H]3O)CC[C@]3(C)C(=CC[C@@H]4[C@@]5(C)CC[C@H](O[C@@H]6O[C@H](C(=O)O)[C@@H](O[C@@H]7O[C@@H](CO)[C@H](O)[C@H]7O)[C@H](O)[C@H]6O)C(C)(C)[C@@H]5CC[C@]43C)[C@@H]2C1 [Araloside A] | – | 1.5
43 | COc1cc2oc(-c3ccccc3)cc(=O)c2c(OC)c1OC [5,6,7-Trimethoxyflavone] | – | 0.1
44 | COC(=O)CC/C(C)=C/Cc1c(O)c2c(c(C)c1OC)COC2=O [Methyl mycophenolate] | – | 61.8

Row | SMILES | OC43 Inhibition rate (OC43 Inhibition rate, 24 h) [%] | OC43 Inhibition rate [%]
45 | COc1c(C)c2c(c(O)c1C/C=C(\C)CCC(=O)O)C(=O)OC2 [Mycophenolic acid] | – | 36.2
46 | COc1cc(-c2c3c(c(O)c4cc5c(cc24)OCO5)COC3=O)cc(OC)c1OC [Tetradehydropodophyllotoxin] | – | 1
47 | O=C(O)c1cn[nH]c1 [4-Carboxypyrazole] | – | 0.1
48 | C=C(C(=O)O)[C@@H]1CC[C@@H](C)[C@@H]2CCC(C)=C[C@@H]21 [Artemisic acid] | – | 4.6
49 | Cc1ncc(C[n+]2csc(CCO)c2C)c(N)n1 [Thiamine monochloride] | 2.4 | –
50 | C[S@@+]([O-])CCCCN=C=S [(R)-sulforaphane] | – | 71.2
51 | CC1=CCCC(C)(C)[C@H]1/C=C/C(C)=C/C=C/C(C)=C/C=C/C=C(C)/C=C/C=C(C)/C=C/C1=C(C)CCCC1(C)C [α-Carotene] | – | 19.1
52 | O=c1ccc2nccc3c4ccccc4n1c23 [Canthin-6-one] | – | -0.9
53 | O=C(/C=C/c1ccc(O)c(O)c1)O[C@H]1[C@H](O)C[C@](O)(C(=O)O)C[C@H]1OC(=O)/C=C/c1ccc(O)c(O)c1 [3,4-Dicaffeoylquinic acid] | – | 6.5
54 | C[N+](C)(C)[O-] [Trimethylamine N-oxide (dihydrate)] | -1.8 | –
55 | CC(C)C[C@H](NC(=O)[C@@H](O)[C@H](N)Cc1ccccc1)C(=O)O [Bestatin] | 1.8 | –
56 | O=C1C[C@@H](c2ccc(O)c(O)c2)Oc2cc(O)cc(O)c21 [Eriodictyol] | – | 0.2
57 | CC(C)=CCc1cc2c(cc1O)O[C@H](c1ccc(O)cc1)CC2=O [Bavachin] | – | 66.9
58 | COc1cc(O)c(CC=C(C)C)c2c1C(=O)CC(c1ccc(O)cc1)O2 (stereo not shown) [Isoxanthohumol] | – | 30.2
59 | CC(C)=CCc1c(O)cc2c(c1O)C(=O)C[C@@H](c1ccc(O)cc1)O2 [(2S)-6-Prenylnaringenin] | – | 54.9
60 | O=C1C[C@@H](c2ccc(O)c(O)c2)Oc2c1ccc(O[C@@H]1O[C@H](CO)[C@@H](O)[C@H](O)[C@H]1O)c2O [Flavanomarein] | – | -5.7
61 | COc1cc(O)c(CC=C(C)C)c2c1C(=O)C[C@@H](c1ccc(O)cc1)O2 [(2S)-Isoxanthohumol] | – | 48.2
62 | CC(C)=CCc1cc([C@@H]2CC(=O)c3ccc(O)c(CC=C(C)C)c3O2)ccc1O [Glabrol] | – | 55.6
63 | O=C1C[C@@H](c2ccc(O)cc2)Oc2cc(O)ccc21 [Liquiritigenin] | – | 0.2
64 | COc1cc2c(cc1CC=C(C)C)C(=O)C[C@@H](c1ccc(O)cc1)O2 [Bavachinin] | – | 20.3
